Assay outcomes deposited in PubChem BioAssay by several laboratories.
A selection: hits, their analogues and other compounds. The true share with any hit is near 1.4%.
C1s block: human complement C1s inhibition; 0.16% of 62,000 active; mean inhibition % of two 10-compound mixtures (hits give high values), % at 5 µM (by protocol); P09871; purified C1s, fluorogenic AMC substrate, pooled mixtures; AID 538;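 active = inhibition above 20% in each of the two 10-compound mixture wells holding the compound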;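 note: 0% = enzyme wells lacking compound mixture and 100% = no-enzyme blank wells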
PLAP act: activates human placental alkaline phosphatase; P05187; purified PLAP enzyme, luminescent substrate read-out; hits give high values; activation fold at 20 µM; 1.2% of 96,000 active; AID 696; in the data active = activation fold above about 2
FXIa inh mix: inhibitors of human coagulation factor XIa, pooled mixtures; P03951; purified FXIa, fluorogenic substrate; inhibition, % at 5 µM; 0.19% of 62,000 active;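 note: each value is inhibition by a whole ten-compound pool holding the compound; 0% = enzyme with no mixture and 100% = wells lacking enzyme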
Cathepsin G inh: blocks human cathepsin G enzyme activity. P08311. purified enzyme, AMC-tetrapeptide fluorescence, pooled mixtures. inhibition, % at 5 µM (by protocol). 0.2% of 62,000 active;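 active = inhibition above 20% in each of the two mixture wells holding the compound; inactive = inhibition of 20% or less in either well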;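 note: 0% = enzyme control without mixture and 100% = blank lacking enzyme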
Target sequence (P08311 21-244 limits assumed): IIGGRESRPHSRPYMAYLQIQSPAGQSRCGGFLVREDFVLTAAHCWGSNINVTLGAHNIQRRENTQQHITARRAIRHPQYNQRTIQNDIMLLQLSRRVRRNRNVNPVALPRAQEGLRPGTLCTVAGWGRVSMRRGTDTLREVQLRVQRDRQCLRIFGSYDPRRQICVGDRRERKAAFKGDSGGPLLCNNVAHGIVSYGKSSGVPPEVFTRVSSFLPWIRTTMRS
HePTP inh: human HePTP phosphatase inhibition | P35236 | recombinant HePTP phosphatase activity, OD absorbance | inhibition, % at 20 µM | 0.64% of 110,000 active | AID 521; in the data active = inhibition above about 50%;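 note: plate controls were vehicle for no effect and reference inhibitor for full effect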
Target sequence (P35236 whole entry, looked up): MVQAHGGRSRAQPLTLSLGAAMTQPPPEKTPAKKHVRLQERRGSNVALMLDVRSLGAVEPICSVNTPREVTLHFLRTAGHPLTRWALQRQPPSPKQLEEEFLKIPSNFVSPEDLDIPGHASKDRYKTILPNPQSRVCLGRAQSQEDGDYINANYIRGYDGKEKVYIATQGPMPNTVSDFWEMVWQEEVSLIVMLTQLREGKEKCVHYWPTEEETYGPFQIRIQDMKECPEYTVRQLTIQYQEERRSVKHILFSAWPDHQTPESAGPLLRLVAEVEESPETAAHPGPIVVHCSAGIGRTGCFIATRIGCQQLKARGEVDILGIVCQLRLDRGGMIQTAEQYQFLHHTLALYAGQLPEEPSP
FXIIa mix inh: blocks human factor XIIa in pooled compound mixtures. purified FXIIa, fluorogenic substrate. P00748. AID 684. 0.2% of 62,000 active. inhibition, % at 5 µM;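 note: 0% = enzyme without compound and 100% = no enzyme blank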
* marks the source's active call; other numbers are inactive results; x = no result shown. Cut-off read from the data, not from the text of the source, unless noted: active = inhibition above about 20% (passing the limit was not always enough); inactive = the rest.

SMILES	C1s block	PLAP act	FXIa inh mix	Cathepsin G inh	HePTP inh	FXIIa mix inh
CCCCCC(=O)N/N=C(\C)c1ccccn1	x	2.4*	x	x	x	x
O=C(NN1C(=O)/C(=C\c2ccccn2)SC1=S)c1ccccc1	x	x	x	x	0	x
COc1ccc(CCNC(=O)CCCn2c(SCC#N)nc3ccccc3c2=O)cc1OC	-31	1	-2	-2	9	4
O=C(COc1ccc(Cl)cc1)OCC(=O)N1CCCC1	-2	0.9	7	-1	-8	2
O=C(NNC1=C(C(=O)C(F)(F)F)CCC1)c1cccc(Cl)c1	x	2*	x	x	-14	x
CCOC(=O)c1ccc(N2NC(=O)/C(=C/c3ccc(OC)c(Br)c3)C2=O)cc1	x	x	x	x	55*	x
Cc1cc(C)c2c(CC(=O)NCc3ccco3)coc2c1	21*	0.8	7	10	6	2
CC(CO)(CO)Nc1ccc(C(F)(F)F)cc1[N+](=O)[O-]	x	x	x	x	-14	x
CCN1C(=O)c2ccc(-c3nc4ccccc4c(=O)o3)cc2C1=O	12	x	12	39*	5	-5
COc1ccc2[nH]c(C(=O)O)c(NS(=O)(=O)c3ccc(Cl)s3)c2c1	1	2.2*	7	-1	0	1
Cc1cc(C)c(-c2cc(C(=O)Nc3c(C)n(C)n(-c4ccccc4)c3=O)[nH]n2)c(O)c1	10	2.2*	1	12	4	2
COc1ccc(CNC(=O)c2cc(-c3ccc(OC)c(OC)c3)on2)cc1	22*	1.2	10	32*	13	0
COc1cc(/C=C2\C(=O)N(c3cccc(C(=O)O)c3)N=C2C)cc(I)c1O	x	x	x	x	6	x
COc1ccc2c(c1)C1C=CCC1C(C(=O)O)N2 (centres undefined)	x	x	x	x	102*	x
CC(=O)Nc1ccc(NS(=O)(=O)c2ccc(Cl)c(C(=O)O)c2)cc1	-18	1	4	-2	2	7
COc1cc(C)nc(NCc2ccccc2)n1	-6	1	5	11	5	8
Cc1nc2ccc(NC(=S)Nc3cccc([N+](=O)[O-])c3)cc2nc1C	x	x	x	x	-1	x
CNC(=O)CN(C1CCCCC1)S(=O)(=O)c1ccc(OC)c(Cl)c1	-1	1.1	5	-1	1	48*
Cc1ccc(C)c(NC(=S)NC(=O)c2ccco2)c1	x	x	x	x	-19	x
CC(C)(C)c1cc(Br)ccc1OCC(=O)Nc1ncn[nH]1	13	1.1	2	11	4	6
Cc1[nH][nH]c(=O)c1C(c1ccc(-c2ccc(Cl)cc2Cl)o1)c1c(C)[nH][nH]c1=O	x	2.7*	x	x	x	x
CC(C)c1ccc(N2C(=O)NC(=O)/C(=C/c3ccc(Br)o3)C2=O)cc1	x	x	x	x	102*	x
CCOc1ccc(-c2nc(CSc3nncs3)cs2)cc1OC	9	1.2	8	11	1	6
O=C(COc1ccccc1CNCc1ccccc1)Nc1ccccc1	x	2.6*	x	x	x	x
O=C1N=c2ccc(Br)cc2=C1c1sc(Nc2ccc(O)cc2)nc1O	x	x	x	x	93*	x
SMILES	C1s block	PLAP act	FXIa inh mix	Cathepsin G inh	HePTP inh	FXIIa mix inh
COc1ccc(CCNC(=O)c2cc(-c3ccc(C)cc3O)n[nH]2)cc1OC	x	2*	x	x	x	x
CCCCNS(=O)(=O)c1ccc2nc(SCC(=O)c3ccccc3OC)[nH]c2c1	x	2.2*	x	x	x	x
COC(=O)CN1C(=O)/C(=C\c2cccs2)SC1=S	x	x	x	x	-17	x
CCOC(=O)c1cnc(Nc2nc3ccccc3o2)nc1CN1CCN(C)CC1	x	2*	x	x	x	x
COc1ccc(-c2[nH]ncc2-c2ccc3c(c2)OCCO3)c(O)c1	6	2.1*	8	10	5	10
CCCCOC(=O)c1ccc(NC(=O)c2cccc(OC)c2)cc1	x	x	x	x	0	x
CCN(CC)c1ccc(/C=C2/C(=O)NN(c3ccc(C)cc3)C2=O)c(O)c1	x	x	x	x	61*	x
CC(Oc1cccc(Cl)c1)C(=O)Nc1ccc(C(N)=O)cc1 (centres undefined)	x	x	x	x	3	x
O=C(Nc1ccc2oc(-c3ccccc3F)nc2c1)c1cccc([N+](=O)[O-])c1	x	x	x	x	99*	x
COc1cccc(N2CCN(CC(=O)Nc3nnc(-c4ccccc4)s3)CC2)c1	0	2*	4	4	5	4
Cc1csc(NC(=O)CCN2C(=O)c3ccccc3S2(=O)=O)n1	-14	1	-6	-17	-6	7
CCc1ccc(NC(=O)CNC(=O)c2cn(-c3ccccc3OC)c(=O)c3ccccc23)cc1	x	2.2*	x	x	x	x
Cc1nc(SCC(=O)Nc2c(C)n(C)n(-c3ccccc3)c2=O)n[nH]1	-9	x	8	-9	-12	0
CCC1(C)Cc2c(sc3nc(NN)n(C)c(=O)c23)CO1 (centres undefined)	x	2*	x	x	x	x
CC(=O)Nc1nc(SCc2ccc(Cl)cc2Cl)n[nH]1	x	1	x	x	x	x
CCc1ccccc1OCc1nc2ccc(S(=O)(=O)N3CCOCC3)cc2[nH]1	x	2*	x	x	x	x
Cc1ccc(S(=O)(=O)N(C)c2ccc(C(=O)N3CCN(Cc4ccc5c(c4)OCO5)CC3)cc2)cc1	x	2*	x	x	x	x
CCCOc1ccc(-c2cc(C(=O)NCCCN3CCOCC3)c3ccccc3n2)cc1	x	x	x	x	103*	x
O=C(O)C1C2C=CC(C3CC23)C1C(=O)Nc1cccc(Br)c1 (centres undefined)	x	x	x	x	10	x
CN(C)c1ccc(NS(=O)(=O)c2cccc([N+](=O)[O-])c2)cc1	x	x	x	x	0	x
COC(=O)c1ccc(OCC(O)CN2CCCCC2)cc1 (centres undefined)	x	x	x	x	5	x
O=C1NC(=S)N(c2cccc(Br)c2)C(=O)/C1=C/c1ccc(-c2cccc([N+](=O)[O-])c2)o1	x	x	x	x	25	x
COc1cccc(N2CCN(CC(=O)NCc3cccs3)CC2)c1	-15	1.3	5	-1	10	10
Cn1c(NC(=O)c2cccnc2)nc2ccccc21	-29	2*	11	8	7	3
COc1cccc(/C=C2\C(=O)N(c3cccc(C(=O)O)c3)N=C2C)c1	x	x	x	x	66*	x
SMILES	C1s block	PLAP act	FXIa inh mix	Cathepsin G inh	HePTP inh	FXIIa mix inh
CC1=[N+]([O-])C(C)(C)C(c2cccs2)=[N+]1[O-]	x	x	x	x	-7	x
Oc1ccccc1N=Cc1ccc(Br)cc1	x	x	x	x	-5	x
Cn1c2ccccc2c2nnc(SCC(=O)NCc3ccco3)nc21	x	x	x	x	104*	x
C=CCn1c2ccccc2c2nnc(SCC(=O)N=C3NC(=O)CS3)nc21	x	x	x	x	56*	x
Cc1cc(NC(=O)c2ccc(C)c([N+](=O)[O-])c2)ccc1NC(=O)c1ccco1	x	x	x	x	-12	x
COc1ccc(-c2n[nH]c3c2C(c2ccc(OC)c(OC)c2)N(c2ccccc2)C3=O)cc1 (centres undefined)	x	2.4*	x	x	x	x
Cc1ccc(-n2c(-c3c(-c4ccccc4)noc3C)n[nH]c2=S)cc1	x	2.1*	x	x	x	x
O=C(ON1C(=O)C2C3c4ccccc4C(c4ccccc43)C2C1=O)c1ccccc1 (centres undefined)	x	x	x	x	5	x
CCC(C)c1ccc(OCCOc2ccc(C=C3C(=O)NC(=S)NC3=O)cc2)cc1 (centres undefined)	x	x	x	x	4	x
O=[N+]([O-])c1ccc(S(=O)(=O)NC2c3ccccc3Oc3ccccc32)cc1	x	x	x	x	2	x
Cc1nc(SCC(=O)c2ccccc2)n[nH]1	-7	2.2*	-1	-5	-8	-18
